Compounds with a hit are over-represented: about 12% of the library has one in this group of screens.
HP1b binding inh: HTS for Inhibitors of HP1-beta Chromodomain Interactions with Methylated Histone Tails; Chromobox protein homolog 1 (Homo sapiens), P83916; AlphaScreen HP1-beta / biotin-H3K9me3 peptide binding; Potency, µM (highest dose often 114 µM), for inactives: at the top dose activity change, negative = inhibition, usual class: inhibitors; hit rate 0.56% among 390,000; AID 540317, 2011; further: nearly all actives have a fitted effect of over 70% in size
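AlphaScreen: HP1-beta (50 nM) preformed 30 min with biotin-H3(1-18)K9me3 peptide (50 nM) in PBS pH 7.4, 0.01% Tween-20. Compound added for 30 min at RT, then streptavidin donor/nickel chelate acceptor beads (10 ug/mL) for 30 min.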
BAZ2B block: qHTS Assay for Inhibitors of BAZ2B | Bromodomain adjacent to zinc finger domain protein 2B (Homo sapiens), Q9UIF8 | AlphaScreen BAZ2B-H3K14Ac peptide displacement | Potency, µM (top dose mostly 114 µM), for the others: top-dose activity change, negative = inhibition, most hits filed as inhibitors | hit rate 4.4% among 360,000 | AID 504333, 2011; further: on the % scale 0 is the no-effect control and ±100 the full control effect; nearly all actives have a fitted effect of over 60% in size
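Inhibition is scored as reduced AlphaScreen emission. The BAZ2B/b-H3(5-23)K14Ac complex (50 nM each) in PBS pH 7.4, 0.01% Tween-20 meets compound (up to 110 uM) for 30 min at RT before bead addition.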
Sfp inh: qHTS Assay for Inhibitors of Bacillus subtilis Sfp phosphopantetheinyl transferase (PPTase). Biochemical Sfp PPTase activity, qHTS. AID 1490, 2009. hit rate 3.5% among 310,000. Potency, µM, for the others: largest response in the series, negative = inhibition, most hits filed as inhibitors;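 further: the enzyme is Sfp with the accession as filed and its product quenches rhodamine fluorescence; 0% = enzyme reaction without inhibitor and -100% = no enzyme wells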
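Compounds were incubated with enzyme (final 15 nM) for 15 min at room temperature before substrate addition started the reaction. Fluorescence at 525 nm excitation, 598 nm emission was recorded immediately and after 30 minutes.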
G9a inh: qHTS Assay for Inhibitors of Histone Lysine Methyltransferase G9a; G9a H3K9 monomethylation, AlphaScreen, 2 h; Potency, µM (titrated, usually from 102 µM), inactives show at the top dose activity, negative = inhibition, hits mostly inhibitors; hit rate 8.8% among 350,000; further: on the % scale 0 is the no-effect control and ±100 the full control effect; nearly all actives have a fitted effect of over 75% in size
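Signal arises when biotinylated H3K9 peptide, once monomethylated, bridges streptavidin donor and antibody-captured acceptor beads. Enzyme at 20 nM was preincubated 15 min with test compounds; peptide 500 nM and SAM 20 uM then reacted for 2 h.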
PLK1 PBD inh: qHTS for Inhibitors of PLK1-PDB (polo-like kinase 1 - polo-box domain): Primary Screen; Plk1 PBD binding of FITC phosphopeptide, fluorescence polarization; hit rate 2.8% among 360,000; Serine/threonine-protein kinase PLK1 (Homo sapiens), P53350; Potency, µM, without a hit: max response, negative = inhibition, actives largely listed as inhibitors; further: series mostly up to about 57 µM; on the % scale 0 is the no-effect control and ±100 the full control effect; nearly all actives have a fitted effect of over 65% in size
JMJD2A Tudor: qHTS Assay for Inhibitors of JMJD2A-Tudor Domain. Lysine-specific demethylase 4A (Homo sapiens), O75164. AlphaScreen JMJD2A-Tudor / H3K4me3 peptide binding. Potency, µM (series often up to 114 µM), inactives show top-dose activity change, negative = inhibition, actives largely listed as inhibitors. hit rate 4.4% among 390,000. AID 504339, 2011; further: on the % scale 0 is the no-effect control and ±100 the full control effect; nearly all actives have a fitted effect of over 50% in size
Active calls of the source: *; ? = inconclusive; · = not tested or not shown; [ ] = remark or other dose. The call rests on the fitted dose curve; in most records, active means well fitted curve in the direction sought with a large enough effect; inconclusive means small, poorly fitted or top-dose-only effect, or another doubt; inactive means no such curve, though single readings can be large; an effect the other way counts as inactive or inconclusive. Potency means the concentration at half of the fitted maximal effect.

SMILES | HP1b binding inh | BAZ2B block | Sfp inh | G9a inh | PLK1 PBD inh | JMJD2A Tudor
Cc1cccc(CSc2cccc3cccnc23)c1 | 148% | 62% | -21% | 178% | 11µM* | 20%[57.1 µM]
COc1cc([N+](=O)[O-])ccc1NC(=O)CC1SC(=Nc2ccc(F)cc2)N(CCC2=CCCCC2)C1=O (stereo not given) | ? | ? | 9% | 50µM* | -19% | -35%[57.1 µM]
Cc1cc2nnn(-c3nnc(-c4ccccc4)c4ccccc34)c2cc1C | 8% | -4% | 4% | 7%[59 µM] | -5% | -12%
CC(C)CN(CC(C)C)c1ccc(/C=N/n2cnnc2)cc1[N+](=O)[O-] | ? | ? | -16% | ? | -11% | 45µM*
COc1ccccc1CNC(=O)c1ccc(-c2ccccc2)cc1 | 33% | -5% | ? | 45µM* | -6% | -6%
COc1ccc2ccccc2c1C1NC(=O)NC(C)=C1[N+](=O)[O-] (stereo not given) | 6% | -9% | 11% | -3% | -11% | -7%
CC(=O)N1CCc2cc(S(=O)(=O)NCCC(=O)Nc3cccc(C)c3)ccc21 | 9% | 2% | 1% | 3%[12.7 µM] | -2% | -9%
COc1ccccc1N1CCN(C(=O)CSc2nc3ccccc3[nH]2)CC1 | 4% | -4% | 10% | 7.9µM* | -8% | -7%
O=C(Nc1ncc(S(=O)(=O)c2ccc([N+](=O)[O-])cc2)s1)c1cccnc1 | 0% | -29% | 5% | 50µM* | -29% | -23%
Cc1ccc(S(=O)(=O)Cn2nnnc2C(C(C)C)N2CCN(Cc3ccco3)CC2)cc1 (stereo not given) | 24% | -6% | 11% | 7% | -2% | -9%
CCNC(=O)C1(C)CCN(C(=O)c2cc(F)ccc2C)C1 (stereo not given) | · | · | · | · | -8% | ·
CCCCN(C(=O)c1cc2c(s1)CCC2)c1c(N)n(CC(C)C)c(=O)[nH]c1=O | -6% | ? | · | 2%[12.7 µM] | -5% | -35%
Cc1ccc(OC(=O)CN2C(=O)c3ccccc3C2=O)cc1C | 16% | 16% | 5% | 21% | -4% | -6%
COc1ccccc1C(=O)N1CCN(C(=O)COc2cccc(C)c2)CC1 | 3% | 13% | 12% | -68% | -13% | -5%
Cc1nc2c(s1)sc1ccccc12 | 76% | 22% | 13% | 38% | -9% | -2%
CN(CCCC1CCCC1)C(=O)CC1C(=O)NCCN1Cc1ccc(F)cc1 (stereo not given) | 19% | ? | -4% | 79µM* | -13% | -26%
O=C(Nc1ccc2nc(SCC(=O)N3CCCC3)sc2c1)c1cccc(Br)c1 | 15% | -16% | · | -23%[59 µM] | · | -15%
CCN1CCN(C(=O)NCc2ccccc2)CC1 | ? | -3% | -9% | 22µM* | 5% | 1.6µM*
O=C(N/N=C1/C[C@@H](O)[C@@H](O)[C@@H]2[C@@H]3C(=O)N(c4cccc(Oc5ccccc5)c4)C(=O)[C@H]3CC[C@H]12)OCc1ccccc1 | · | · | 11% | · | · | ·
CCOc1cc(C(=O)Nc2ccc(C(=O)NCCN(CC)CC)cc2)ccc1OCC(=O)N1CCOCC1 | 40% | 8% | · | 50µM* | -5% | 8%
COc1ccc(S(N)(=O)=O)cc1N(C)S(=O)(=O)c1ccccc1 | -7% | -4% | 7% | -30% | 27µM* | ?
O=C(/C=C/c1ccc(F)cc1)NC(=S)NNC(=O)c1cnccn1 | 2% | 2.8µM* | 11% | 50µM* | -5% | 7.9µM*
CCOc1ccc(S(=O)(=O)N2CCOCC2)cc1NC(=O)C1CSC2(C)CCC(=O)N12 (stereo not given) | 15% | -17% | · | 45µM* | 1% | -2%
C[n+]1cn(/N=C/c2ccccc2)c2ccccc21 | 17% | 10% | 3% | 1.6µM* | -22% | ?
COc1ccc(OC)c(NC(=O)COC(=O)CCC2CCCC2)c1 | 72% | -1% | · | -4%[2.33 µM] | -3% | 9%
SMILES | HP1b binding inh | BAZ2B block | Sfp inh | G9a inh | PLK1 PBD inh | JMJD2A Tudor
CC1CN(c2snnc2C=C2C(=O)OC(C)(C)OC2=O)CC(C)O1 (stereo not given) | 24% | ? | 50µM* | ? | ? | -23%
CCOC(=O)c1c(-c2cccc([N+](=O)[O-])c2)csc1NC(=O)CCCOc1ccccc1 | 32% | 20% | ? | -24% | -11% | 5%
Cc1nnc(SCC(=O)Nc2cccc(C(F)(F)F)c2)n1Cc1ccco1 | -22% | 45% | 40µM* | -48%[59 µM] | ? | ?
COc1ccc(S(=O)(=O)N2CCCCCC2)cc1NC(=O)CCCOc1ccccc1 | 26% | 13% | · | -10%[12.7 µM] | -2% | -18%
COc1ccc(S(=O)(=O)Nc2ccccc2C(N)=O)cc1OC | 40% | -1% | 8% | 23% | 1% | 1%
S=C(c1cn(Cc2ccccc2)c2ccccc12)N1CCOCC1 | -13% | ? | 14% | 25µM* | -9% | ?
Cc1ccc(S(=O)(=O)/N=C(/c2ccccc2)N(C)c2ccc(O)cc2)cc1 | 26% | 4% | 9% | -2% | -3% | -18%
CC1(C)CC(=O)c2sc(NS(=O)(=O)c3ccc(Cl)cc3)nc2C1 | 14% | ? | 10% | 35µM* | -10% | -6%
CN(Cc1ccccc1)C(=O)CSc1nc2ccccc2n1Cc1ccccc1F | 48% | -9% | · | 0%[12.7 µM] | · | 2%
CC1Cc2ccccc2N1C(=S)NC(=O)C1(C)CC1(Cl)Cl (stereo not given) | 2% | -29% | 19% | 0% | -8% | -14%
COc1cc2c(cc1NC(=S)Nc1cccc(C(F)(F)F)c1)oc1ccccc12 | -16% | -37% | -14% | -40%[59 µM] | -7% | -27%[57.1 µM]
CC(C)(C)c1cc(/C=N/O)cc(C(C)(C)C)c1O | 34% | -16% | 9% | -7% | -3% | -11%
CCC(=O)Nc1nnc2n1CCS2 | -6%[57 µM] | -13% | · | 25µM* | · | 20µM*
Cc1ccc2c(C)c(C(=O)N3CCC(c4nc5ccccc5s4)CC3)oc2c1C | 35% | -28% | · | -3%[59 µM] | · | -6%
CN1/C(=C\C=C2/SC(=S)NC2=O)C(C)(C)c2ccccc21 | ? | 7.9µM* | ? | 7.9µM* | 82% | ?
CC1(C)CC(=O)C2=C(C1)c1c(ccc3ccccc13)NC2c1ccco1 (stereo not given) | 5% | ? | -24% | 50µM* | -6% | ?
O=[N+]([O-])c1ccccc1N=Nc1ccc(O)cc1 | ? | · | · | · | 2% | 50µM*
O=C(NC1CCCCC1)c1ccc(S(=O)(=O)c2ccccc2Cl)c([N+](=O)[O-])c1 | · | -32% | -7% | ? | · | ·
O=c1c2c(-c3ccc([N+](=O)[O-])cc3)csc2nc2n1CCC2 | ? | -1% | ? | 7.9µM* | 27µM* | -30%
CCn1cnc2cc(NCc3ccc(Br)cc3)ccc21 | ? | 45µM* | -1% | 13µM* | -10% | 14µM*

Compound activity from PubChem.
